Source: PubChem BioAssay AID623911 (Vanderbilt High Throughput Screening Facility, 2012)
Screen size: about 2,100 compounds; about 770 (37%) were called active. Some of the results follow. Values without a mark were called inactive.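 The calls were made as follows: active = by-eye trace score of 1 for enhancers or -1 for inhibitors, so actives lie on both sides (some results past the limit were not filed as active); inactive = score 0, or 3 fluorescent, or 4 baseline rise.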

Target: G protein-activated inward rectifier potassium channel 2 (Homo sapiens) + G protein-activated inward rectifier potassium channel 1 (Homo sapiens) (UniProt P48051+P48549)
Sequence (P48051 whole entry, looked up): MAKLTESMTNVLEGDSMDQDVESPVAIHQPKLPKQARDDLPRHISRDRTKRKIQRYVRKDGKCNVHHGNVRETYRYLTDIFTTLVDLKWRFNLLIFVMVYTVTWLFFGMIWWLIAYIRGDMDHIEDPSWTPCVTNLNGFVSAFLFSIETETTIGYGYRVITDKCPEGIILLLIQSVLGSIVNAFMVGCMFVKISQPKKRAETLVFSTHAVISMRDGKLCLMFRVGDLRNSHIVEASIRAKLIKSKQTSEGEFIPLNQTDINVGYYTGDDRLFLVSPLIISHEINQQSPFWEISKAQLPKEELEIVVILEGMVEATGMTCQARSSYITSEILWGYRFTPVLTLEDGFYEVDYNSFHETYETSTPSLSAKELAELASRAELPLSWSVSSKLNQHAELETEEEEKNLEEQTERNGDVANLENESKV
Sequence (P48549 whole entry, looked up): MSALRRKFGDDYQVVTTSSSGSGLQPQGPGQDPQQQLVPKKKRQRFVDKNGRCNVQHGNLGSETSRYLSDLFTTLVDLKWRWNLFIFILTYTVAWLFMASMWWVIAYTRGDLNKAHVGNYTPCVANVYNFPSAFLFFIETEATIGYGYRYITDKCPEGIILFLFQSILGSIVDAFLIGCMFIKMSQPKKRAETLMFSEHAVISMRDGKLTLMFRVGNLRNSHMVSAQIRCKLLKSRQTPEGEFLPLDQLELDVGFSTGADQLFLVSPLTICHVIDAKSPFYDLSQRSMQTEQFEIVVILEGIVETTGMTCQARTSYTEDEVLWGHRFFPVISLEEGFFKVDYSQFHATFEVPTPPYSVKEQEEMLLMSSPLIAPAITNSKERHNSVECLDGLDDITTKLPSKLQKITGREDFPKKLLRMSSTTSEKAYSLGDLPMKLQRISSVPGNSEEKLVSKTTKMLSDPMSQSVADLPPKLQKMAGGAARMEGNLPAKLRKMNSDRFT
Assay: GIRK1/2 thallium flux modulators, retest, confirmation, cell-based, HEK293 rmGlu8/hGIRK1/2, FluoZin-2 (AID 623911)
Conditions: HEK293 rmGlu8/hGIRK1/2, thallium flux FluoZin-2; actives lie on both sides; glutamate co-added at its EC20 level

Question: C=CCn1c(=S)[nH]c2sc3c(c2c1=O)CCC3 was tested. Which manual score did it give?
Answer: 1 (active)

Question: How did the manual score turn out when Cc1c(C2Nc3ccccc3NC3=C2C(=O)CC(C)(C)C3)cnn1C (stereo not given) was run?
Answer: 0

Question: With O=C(NC(=S)N1CCN(c2ccc([N+](=O)[O-])cc2)CC1)c1ccc(F)cc1 as the compound, how does the manual score read?
Answer: 1 (active)

Question: For CCCN(CCC)C(=O)CSc1nc2ccccc2c(=O)n1C1CCCC1, which manual score is on record?
Answer: -1 (active)

Question: Which manual score does the source give for CCCCNC(=S)NC(=O)c1ccccc1Br here?
Answer: 0.5

Question: O=C(NCc1ccc2c(c1)OCO2)C1CCN(Cc2cnn(-c3ccccc3)c2-n2cccc2)CC1 was tested. Which manual score did it give?
Answer: -1 (active)

Question: Which manual score does the source give for Fc1cccc2sc(Nc3nc4cc5c(cc4s3)OCO5)nc12 here?
Answer: 0

Question: With CCn1c(SCc2nc(-c3ccccc3)no2)nc2ccccc21 as the compound, how does the manual score read?
Answer: 0

Question: For CCN(CC)CCN1C(=O)c2oc3ccccc3c(=O)c2C1c1ccc(F)cc1 (stereo not given), which manual score is on record?
Answer: 0

Question: For CCOC(=O)C(CC)Sc1nnc(COc2ccc(C)cc2)n1-c1ccccc1 (stereo not given), which manual score is on record?
Answer: -1 (active)

Question: O=S(=O)(c1ccc(Cl)c(F)c1)N1CCC(c2nc(-c3ccncc3)no2)CC1 was tested. Which manual score did it give?
Answer: 1 (active)

Question: Which manual score does the source give for Cc1cc(C)c2nc(SC(C)C(=O)NCC(=O)Nc3ccc(F)c(F)c3F)cc(C)c2c1 (stereo not given) here?
Answer: 0

Question: For CCN(CC)c1ccc(NC(=O)c2nc3nc(C)cc(C(F)F)n3n2)cc1, which manual score is on record?
Answer: 0

Question: For COc1ccc(-n2c(=S)[nH]c3ccccc32)cc1, which manual score is on record?
Answer: 0

Question: With COc1c(Cl)cc(Cl)cc1CNCCNCC(C)O (stereo not given) as the compound, how does the manual score read?
Answer: 1 (active)

Question: Which manual score does the source give for O=S(=O)(Cc1ccccc1)N1CCc2ccccc21 here?
Answer: 3

Question: For Cc1ccccc1C(=O)NNC(=S)NC(=O)c1ccccc1, which manual score is on record?
Answer: 1 (active)

Question: How did the manual score turn out when CC1CC(=S)Nc2ccccc2N1Cc1ccccc1 (stereo not given) was run?
Answer: 0

Question: Which manual score does the source give for O=C(Cc1ccccc1)N/N=C/c1cccn1-c1ccc([N+](=O)[O-])cc1 here?
Answer: 1 (active)

Question: How did the manual score turn out when O=S(=O)(c1ccc(-c2nnc(SCc3nnc(-c4ccccc4)o3)o2)cc1)N1CCCC1 was run?
Answer: 0

Question: For Cc1ccc(C(=O)NNC(=S)NC(=O)COc2ccccc2)cc1, which manual score is on record?
Answer: 1 (active)

Question: For CC1(C)Cc2c(ccc3ccccc23)-c2nnc(-c3cccnc3)n21, which manual score is on record?
Answer: 0

Question: How did the manual score turn out when Cn1c(SCC(=O)N2c3ccccc3CCc3ccccc32)nnc1-c1ccc(O)cc1 was run?
Answer: 0

Question: Which manual score does the source give for CC1CCc2nn(CC(=O)N3CCN(C(=O)c4ccco4)CC3)cc2C1 (stereo not given) here?
Answer: 0

Question: Which manual score does the source give for O=C(Nc1nc(-c2ccccc2)c(-c2ccccc2)o1)c1ccc(F)cc1 here?
Answer: 1 (active)

Question: With COc1ccc(-c2nnc(CSc3nc4ccccc4c(=O)n3C)o2)cc1OC as the compound, how does the manual score read?
Answer: -1 (active)

Question: For CC(C)CC(=O)NC(=S)N(Cc1ccccc1)Cc1ccccc1, which manual score is on record?
Answer: 1 (active)

Question: How did the manual score turn out when O=C(COc1ccccc1)NC(=S)Nc1cccc([N+](=O)[O-])c1 was run?
Answer: 1 (active)

Question: Which manual score does the source give for Cc1ccc(N=Cc2cc3c(cc2O)OC(N)=C(C#N)C3c2ccccc2)cc1 (stereo not given) here?
Answer: 0

Question: CON(c1nc(Cl)nc(N(C)C)n1)S(=O)(=O)c1ccccc1Cl was tested. Which manual score did it give?
Answer: -1 (active)

Question: For COC(=O)Cn1c(CN2CCc3ccccc3C2)nc2c1c(=O)n(C)c(=O)n2C, which manual score is on record?
Answer: 0

Question: Which manual score does the source give for O=C(NCc1ccccc1)C(=O)Nc1nc(C23CC4CC(CC(C4)C2)C3)cs1 here?
Answer: 0

Question: With CCCOC(=O)NC(CC)COC(=O)Nc1cccc(C)c1C (stereo not given) as the compound, how does the manual score read?
Answer: 0

Question: How did the manual score turn out when CSC1=N/C(=C\c2ccc(Br)o2)C(=O)S1 was run?
Answer: 0

Question: How did the manual score turn out when O=C(N/N=C1\CCCc2ccccc21)c1ccc([N+](=O)[O-])cc1 was run?
Answer: 0

Question: Which manual score does the source give for CC(=C/c1ccccc1)/C=N/n1c(-c2ccco2)n[nH]c1=S here?
Answer: 0

Question: With CCn1c(SCC(N)=O)nc2sc3c(c2c1=O)CCCC3 as the compound, how does the manual score read?
Answer: 1 (active)

Question: For O=C(NC(=S)N1CCN(c2ccc(Cl)cc2[N+](=O)[O-])CC1)c1cccs1, which manual score is on record?
Answer: 1 (active)

Question: Fc1cccc2sc(Nc3nnc(-c4ccccc4)o3)nc12 was tested. Which manual score did it give?
Answer: 1 (active)

Question: For COc1cc(NC(=O)Cn2nnc(-c3ccccc3N)n2)cc(OC)c1, which manual score is on record?
Answer: 1 (active)

Question: Which manual score does the source give for O=C(CSc1ccc(-c2ccco2)nn1)c1ccccc1 here?
Answer: 0

Question: How did the manual score turn out when CCOC(=O)C1CCN(C(=O)N(C)C)CC1 was run?
Answer: 0

Question: Which manual score does the source give for Cc1cccc(-n2c(C)nc3sccc3c2=O)c1 here?
Answer: 0

Question: COc1ccc(-c2nnc(NC(=O)c3ccc(S(=O)(=O)N4COCC4(C)C)cc3)o2)cc1 was tested. Which manual score did it give?
Answer: 1 (active)

Question: With CCOc1ccc2nc(/N=C/c3c(C)[nH]n(-c4ccccc4)c3=O)sc2c1 as the compound, how does the manual score read?
Answer: 1 (active)

Question: Which manual score does the source give for CCCCCCCC1CC(CSc2ncn[nH]2)OC1=O (stereo not given) here?
Answer: 0

Question: How did the manual score turn out when CCCCn1nnc(NC(=S)NC(=O)c2ccc(-c3cccc(Cl)c3Cl)o2)n1 was run?
Answer: 0.5

Question: How did the manual score turn out when Cc1cccc(NC(=S)N/C(=N/S(=O)(=O)c2ccccc2)c2ccccc2)c1 was run?
Answer: 1 (active)

Question: For CCC(=O)n1nc(-c2cccnc2)nc1NCc1ccc(OC)cc1, which manual score is on record?
Answer: 0

Question: For O=C(NC(Nc1nc2ccc([N+](=O)[O-])cc2s1)(C(F)(F)F)C(F)(F)F)c1ccccc1Cl, which manual score is on record?
Answer: 0

Question: CCCCn1c(-c2ccc(Cl)cc2)nc2c(=O)n(C)c(=O)[nH]c21 was tested. Which manual score did it give?
Answer: 0

Question: How did the manual score turn out when N#CCN1C(=S)N=C(Nc2cccc(Cl)c2)C12CCCCC2 was run?
Answer: 0.5

Question: How did the manual score turn out when CCC(=O)Nc1ccc2c(c1)ncn2-c1ccc(OC)cc1 was run?
Answer: 0

Question: With CN(C(=O)CSC1=Nc2ccccc2C2=NC(c3ccccc3)C(=O)N12)C1CCCCC1 (stereo not given) as the compound, how does the manual score read?
Answer: -1 (active)

Question: How did the manual score turn out when Cc1nc2nc(Cc3ccccc3)[nH]n2c(=O)c1Cc1ccccc1 was run?
Answer: 0

Question: With CS(=O)(=O)N(CCc1ccccc1)CC(=O)NCc1ccc2c(c1)OCO2 as the compound, how does the manual score read?
Answer: 0

Question: How did the manual score turn out when Fc1cc(Br)ccc1NC(=S)NCCc1ccccc1 was run?
Answer: 0

Question: Which manual score does the source give for CC(C)n1c(=S)[nH]c2ccccc2c1=O here?
Answer: 1 (active)

Question: Which manual score does the source give for Cc1cc(C)c(NC(=O)c2ccc(S(=O)(=O)N(C)C)cc2)c(C)n1 here?
Answer: 0

Question: Which manual score does the source give for Cc1ccc(C)c(OCC(O)CN2C(C)CCCC2C)c1 (stereo not given) here?
Answer: -1 (active)

Question: Which manual score does the source give for NC(=O)Nc1cccc2ccccc12 here?
Answer: 0

Question: CCOC(=O)Cc1csc(NC(=S)NC(=O)c2ccccc2Br)n1 was tested. Which manual score did it give?
Answer: 1 (active)

Question: O=c1cc(CN2CCOCC2)nc(C2CC2)[nH]1 was tested. Which manual score did it give?
Answer: 0

Question: For CCCCN(C)CC(O)Cn1cc(/C=C/C(=O)c2cccs2)c2ccccc21 (stereo not given), which manual score is on record?
Answer: 3

Question: CCCn1c(=N)n(CCOc2ccc(OC)cc2)c2ccccc21 was tested. Which manual score did it give?
Answer: -1 (active)

Question: For CCOC(=O)c1cnc(SCC(=O)Nc2nc(C)c(C)s2)nc1N, which manual score is on record?
Answer: 0

Question: COc1ccc(C)cc1S(=O)(=O)Nc1cccc(Cl)c1Cl was tested. Which manual score did it give?
Answer: 0

Question: Which manual score does the source give for Cn1c(NC(=O)Cc2ccc(F)cc2)cc(=O)n(C)c1=O here?
Answer: 0

Question: With Fc1ccc2nc(Nc3nc4c(F)cc(F)cc4s3)sc2c1 as the compound, how does the manual score read?
Answer: 0

Question: CNC(=S)N1CCN(c2ccc(OC)cc2)CC1 was tested. Which manual score did it give?
Answer: 0
